Results published in PubChem BioAssay (NCI).
Compounds without any hit were thinned out: in the full panel of roughly 83,000, 20% have a hit.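 48-hour exposure, single concentration, 96-well plates; percent growth endpoint where 0 means no net growth. Active: below 10.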 Calls of active or inactive are those of the source.

Tested on: SNB-75 CNS
Assay: NCI-60 one-dose screen, 48 h (100 = growth as untreated, 0 = no growth, -100 = all killed)
Details: 10 µM unless noted
Method: Growth inhibition of the SNB-75 human tumor cell line is measured as a screen for anti-cancer activity. Cells are grown in 96 well plates and exposed to the test compound for 48 hours. Compounds are tested at a single concentration, which is 10^-5 M for most compounds. The reported endpoint is percent growth (GI% or GIPRCNT), where numbers from 0 - 100% represent growth inhibition, and numbers from -100% - 0 represent cell death. For example, a value of 40 represents 60% growth inhibition. A value of 0 means no net growth occurred over the course of the experiment. A value of -40 indicates 40% of cells at the beginning of the experiment died by the end of the experiment. A value of -100 means all cells are dead at the end of the experiment.
NCI-60 Human Tumor Cell Lines Screen was performed using the standard one-dose NCI protocol, which is described in more detail at https://dtp.cancer.gov/discovery_development/nci-60/default.htm.
Compounds with GIPRCNT values below 10 were considered active. Activity score was based on GIPRCNT using the following formula: […]
Score is 0 for GIPRCNT values of 100 or above, 50 for GIPRCNT values of 0, and 100 for GIPRCNT values of -100.

Row | SMILES | growth
1 | COc1cc(/C=C/c2cn[nH]c2-c2ccc(C)cc2)cc(OC)c1OC | 29.5% (inactive)
2 | O=C(Cc1ccc(/C=C/C(=O)c2ncc[nH]2)cc1)Nc1cc(F)c(F)c(F)c1 | 44.8% (inactive)
3 | O=C(/C=C/c1ccco1)Nc1ncc(Cc2cc(Cl)ccc2Cl)s1 | 16.6% (inactive)
4 | O=C(NCc1ccc(Cn2c(=O)sn(-c3ccccc3)c2=O)cc1)OCc1ccc2cccc(O)c2n1 | -22.6% (active)
5 | Cc1ccc(Cc2cnc(NC(=O)/C=C/c3ccc(C)o3)s2)cc1 | 26.7% (inactive)
6 | O=C1NC(=O)C(c2coc3cc(Br)ccc23)=C1c1c[nH]c2ccccc12 | -2.44% (active)
7 | CC/C(=C(\c1ccc(Cl)cc1)c1ccc(OCCN2CCCCC2)cc1)c1ccc(O)cc1 | 40.5% (inactive)
8 | CCOC(=O)NCCCC(=O)NCCc1ccccc1 | 109% (inactive)
9 | CCN(CC)C(=O)CC1=C(C)/C(=C/c2[nH]c(-c3ccc[nH]3)cc2OC)N=C1C | 14.2% (inactive)
10 | O=C(NCCCCCCNC(=O)OCc1ccc2c(Cl)cc(Cl)c(O)c2n1)OCc1ccc2c(Cl)cc(Cl)c(O)c2n1 | -96.2% (active)
11 | Nc1nc(N)c2c(n1)NC(c1cccc(Nc3ccnc4cc(C(F)(F)F)ccc34)c1)CC(c1ccc3c(c1)OCO3)=N2 (stereo not given) | 78.7% (inactive)
12 | Clc1ccc2nn3c4ccccc4c(OCCN4CCOCC4)nc3c2c1 | 76.8% (inactive)
13 | COc1ccc(/C=C2\CN(C(=O)C(Cl)Cl)C/C(=C\c3ccc(OC)c(OC)c3)C2=O)cc1OC | 10.9% (inactive)
14 | Cc1cc(C(=O)CCCC(=O)c2cc(C)c(O)c(C)c2)cc(C)c1O | 69.7% (inactive)
15 | COc1cc([C@@H](CCO)C[C@H](C)c2ccc3ccccc3c2)cc(OC)c1OC | -10% (active)
16 | c1ccc(Nc2nc3c(s2)CCc2c[nH]cc2-3)nc1 | 88.7% (inactive)
17 | Cc1ccc(C)c2c1sc1nc(N3CCOCC3)c(C#N)c(=O)n12 | 53.2% (inactive)
18 | CN(C)CCCNC(=O)c1cncnc1Nc1ccc2c(ccn2Cc2cccc(F)c2)c1 | 78% (inactive)
19 | O=C(OCc1ccc2c(Cl)cc(Cl)c(O)c2n1)N1CCN(C(=O)c2cc3ccccc3[nH]2)CC1 | 36.3% (inactive)
20 | COc1cc2ncnc(Nc3ccc(S(=O)(=O)Nc4nccs4)cc3)c2cc1OCCCN1CCCC1 | 93.8% (inactive)

Row | SMILES | growth
21 | N=C(N)c1ccc(-c2ccc(-c3cc(Cl)cc(Cl)c3)s2)s1 | 3.24% (active)
22 | CN(C)CCCn1c2c(c3ccncc3c1=O)C(=O)c1ccccc1-2 | 21% (inactive)
23 | COc1cc(/C=C/c2cc(/C=C/c3ccc(O)c(OC)c3)n(C(=O)Nc3ccc(Cl)cc3)n2)ccc1O | 18.7% (inactive)
24 | C=C(C)[C@@H]1CC[C@]2(C(=O)N3CCN(C)CC3)CC[C@]3(C)[C@H](CC[C@@H]4[C@@](C)(CCC(=O)O)[C@H](C(=C)C)CC[C@]43C)[C@@H]12 | 76% (inactive)
25 | Cc1nc(N/N=C/c2cn(-c3ccccc3)nc2-c2cc3ccccc3oc2=O)sc1N=Nc1ccccc1 | 50.4% (inactive)
26 | O=C(N/N=C/c1ccc(Cl)cc1)c1ccc(NC(=O)c2ccccn2)cc1 | -16% (active)
27 | CNC(=O)c1cc(Oc2ccc3c(c2)sc2nc(-c4ccc(NC(=O)[C@@H](NC(=O)OC)C(C)C)cc4)cn23)ccn1 | 99.5% (inactive)
28 | CSc1ccc(N2C(=N)C(=S)N(c3ccc(C)cc3)C2=O)cc1 | 89.9% (inactive)
29 | CCOC(=O)C#Cc1c(C(=O)OCC)nnn1[C@@H]1O[C@H](COC)[C@@H](OC)[C@H]1OC | 72.9% (inactive)
30 | COc1cc2c3c(c4c5ccccc5[nH]c4c2c(OC)c1OC)C(=O)N(CCN1CCCCC1)C3=O | 63.5% (inactive)
31 | CCn1cc(C(=O)N/N=C/c2cccc(F)c2)c(=O)c2cc(F)c(N3CCNC(C)C3)c(F)c21 (stereo not given) | 90.1% (inactive)
32 | N#C/C(=C\c1ccc(-c2cccc(Cl)c2)o1)C(=O)Nc1ncc(Cc2ccc(Cl)cc2)s1 | -3.05% (active)
33 | ClCCn1cnc2c(SCc3ccccc3)ncnc21 | 73.9% (inactive)
34 | CC(C)=CC(=O)N[C@H]1CC[C@]2(C)C3CC[C@]4(C)C(C(C)N(C)C)=CCC4C3CCC2[C@H]1O (stereo not given in full) | 65% (inactive)
35 | COC(=O)/C=C1/SC(=NCc2ccccc2)N(CCc2c[nH]c3ccccc23)C1=O | 104% (inactive)
36 | Cc1cc(NCCCNc2ccnc3cc(Cl)ccc23)nc(Nc2ccc(C(=O)N3CCCCC3)cc2)n1 | 26.7% (inactive)
37 | C/C(=C(\c1ccc(OCCN2CCCCCC2)cc1)c1ccc(OC(=O)c2ccccc2)cc1)c1ccc(Cl)cc1 | 73.7% (inactive)
38 | Cc1ccc(NC(=O)c2cc3ccccc3cc2O)c(C)c1 | 96.8% (inactive)
39 | O=C(/C=C/c1ccccc1)N(C1CCCCC1)C1CCCCC1 | 81.4% (inactive)
40 | COc1ccc(N/N=C/c2cn(-c3ccc(C(=O)O)cc3)nc2-c2cc3ccccc3oc2=O)cc1 | 82.1% (inactive)
